PubChem BioAssay AID1159580 (chemical genetic matrix, 2015)
“And” between values parts separate entries of the source, which are not always exact repeats. Equal entries are not always repeated. Among all 5,500 compounds or so, about 2,000 (36%) were called active. Another 18% or so got no clear call; they are omitted. Rule as the data show it: active = normalized growth mostly below about 0.91 (no sharp cut-off); inconclusive = no clear call, values can overlap the other calls; inactive = mostly above about 0.92. Some of the results follow.

Assay: chemical genetic growth profiling, strain panel (AID 1159580);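 also: tested at 20 µM; growth read once vehicle control cultures reached saturation at 30 °C; 1 = growth at the plate median or of vehicle wells; lower values mean less growth of the strain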
Conditions: S. cerevisiae deletion strains, growth OD

Measured: normalized growth

CCn1cc(C(=O)O)c(=O)c2ccc(C)nc21
inactive: locus YAL013W, strain DEP1, hits give low values 0.938 and 0.977 | locus YAL040C, strain CLN3, hits give low values 0.961 | locus YBL061C, strain skt5, hits give low values 0.928 | locus YBR009C, strain hhf1, hits give low values 0.947 | locus YBR021W, strain FUR4, hits give low values 1.09 | locus YBR023C, strain chs3, hits give low values 0.945 | locus YBR171W, strain sec66, hits give low values 0.931 | locus YBR231C, strain swc5, hits give low values 0.936 | locus YCL011C, strain gbp2, hits give low values 0.939 | locus YCL016C, strain dcc1, hits give low values 0.945 | locus YCL029C, strain bik1, hits give low values 0.935 | locus YCL061C, strain MRC1 (second series), hits give low values 0.961 | locus YCL061C, strain MRC1, hits give low values 0.936 | locus YCL069W, strain vba3, hits give low values 0.943 | locus YCR088W, strain abp1, hits give low values 0.953 | locus YDL005C, strain med2, hits give low values 0.983 | locus YDL035C, strain GPR1, hits give low values 0.963 | locus YDL074C, strain BRE1, hits give low values 1.06 | locus YDL101C, strain DUN1, hits give low values 0.941 | locus YDL134C, strain PPH21, hits give low values 0.912 | locus YDL185W, strain tfp1, hits give low values 0.924 | locus YDR001C, strain nth1, hits give low values 0.94 | locus YDR069C, strain doa4, hits give low values 0.932 | locus YDR101C, strain arx1, hits give low values 0.92 | locus YDR150W, strain NUM1, hits give low values 0.936 and 0.96 | locus YDR159W, strain sac3, hits give low values 1.07 | locus YDR162C, strain NBP2, hits give low values 0.936 | locus YDR297W, strain sur2, hits give low values 0.928 | locus YDR318W, strain mcm21, hits give low values 0.963 | locus YDR334W, strain swr1, hits give low values 0.916 | locus YDR335W, strain msn5, hits give low values 0.937 | locus YDR363W, strain ESC2, hits give low values 0.965 | locus YDR388W, hits give low values 0.941 | locus YDR392W, strain spt3, hits give low values 1.03 | locus YDR502C, strain sam2, hits give low values 0.961 | locus YEL003W, strain gim4, hits give low values 0.939 | locus YEL037C, strain rad23, hits give low values 0.926 | locus YEL061C, strain CIN8 (second series), hits give low values 0.935 | locus YEL061C, strain CIN8, hits give low values 0.946 | locus YER002W, strain NOP16, hits give low values 0.958 | locus YER015W, strain faa2, hits give low values 0.947 | locus YER016W, strain bim1, hits give low values 0.924 | locus YER110C, hits give low values 0.9 | locus YER111C, strain swi4, hits give low values 0.966 | locus YER155C, strain BEM2 (second series), hits give low values 0.943 | locus YER155C, strain BEM2, hits give low values 0.951 | locus YER167W, strain BCK2, hits give low values 0.988 | locus YFR010W, strain ubp6, hits give low values 0.974 | locus YGL078C, strain dbp3, hits give low values 0.947 | locus YGL086W, strain mad1, hits give low values 0.954 | locus YGL227W, strain vid30, hits give low values 0.939 | locus YGL248W, strain PDE1, hits give low values 0.906 | locus YGL253W, strain hxk2, hits give low values 0.957 | locus YGR078C, strain PAC10, hits give low values 0.997 | locus YGR135W, strain pre9, hits give low values 0.916 | locus YGR229C, strain SMI1, hits give low values 1 and 0.98 | locus YHR013C, strain ard1, hits give low values 1.02 | locus YHR027C, strain rpn1, hits give low values 0.938 | locus YHR030C, strain SLT2, hits give low values 0.921 and 0.918 | locus YHR079C, strain IRE1 (second series), hits give low values 0.932 | locus YHR079C, strain IRE1, hits give low values 0.97 | locus YHR142W, strain chs7, hits give low values 0.979 | locus YHR200W, strain rpn10, hits give low values 0.963 | locus YIL066C, strain RNR3, hits give low values 0.972 | locus YIL073C, strain SPO22, hits give low values 0.97 | locus YIL125W, strain kgd1, hits give low values 0.951 | locus YJL092W, strain hpr5, hits give low values 0.961 | locus YJL095W, strain BCK1 (second series), hits give low values 0.942 | locus YJL095W, strain BCK1, hits give low values 0.949 and 0.948 | locus YJL115W, strain asf1, hits give low values 0.956 | locus YJL129C, strain trk1, hits give low values 0.972 | locus YJL154C, strain vps35, hits give low values 0.959 | locus YJL164C, strain tpk1, hits give low values 0.946 | locus YJL166W, strain qcr8, hits give low values 0.94 | locus YJL187C, strain SWE1 (second series), hits give low values 0.93 | locus YJR043C, strain POL32, hits give low values 0.967 | locus YJR066W, strain TOR1, hits give low values 0.899 | locus YJR075W, strain HOC1, hits give low values 0.972 and 0.961
active: locus YAL021C, strain ccr4, hits give low values 0.805 | locus YAL026C, strain drs2, hits give low values 0.855 | locus YAL030W, strain snc1, hits give low values 0.917 | locus YBR229C, strain ROT2, hits give low values 0.914 | locus YBR279W, strain paf1, hits give low values 0.924 | locus YDL040C, strain nat1, hits give low values 0.923 | locus YDL192W, strain arf1, hits give low values 0.9 | locus YDR137W, strain rgp1, hits give low values 0.345 | locus YDR195W, strain ref2 0.691 | locus YGL167C, strain pmr1, hits give low values 0.912 | locus YGL173C, strain kem1, hits give low values 0.799 | locus YGL240W, strain doc1, hits give low values 0.834 | locus YHR094C, strain hxt1, hits give low values 0.923 | locus YHR129C, strain ARP1, hits give low values 0.918 | locus YIR030C, strain dcg1, hits give low values 0.914 | locus YJL134W, strain LCB3, hits give low values 0.92 | locus YJL168C, strain set2, hits give low values 0.895
